Measurements from PubChem BioAssay (NCI).
Compounds without any hit were thinned out: in the full panel of roughly 79,000, 15% have a hit. The source made the active and inactive calls. Cut-off read from the data, not from the text of the source: active = growth inhibition above about 70%; inactive = the rest.

Experiments:
[1] = NCI Yeast Anticancer Drug Screen. Data for the rad50 strain (AID 155);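 note: 0% = growth of vehicle-only cultures of the same strain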; settings: S. cerevisiae rad50 strain growth inhibition; at 50.0 µM; hits give high values
Method in brief: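 Vehicle-treated cultures provide the reference for the growth inhibition reported for compound-exposed, repair-deficient yeast.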

[2] = NCI Yeast Anticancer Drug Screen. Data for the mec2-1 strain (AID 157); settings: S. cerevisiae mec2-1 strain, at 50.0 µM, hits give high values
Method in brief: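 Vehicle-treated cultures served as reference for growth inhibition of compound-exposed mec2-1 yeast.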

[3] = NCI Yeast Anticancer Drug Screen. Data for the sgs1 mgt1 strain (AID 161);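 note: 0% = growth of cultures given vehicle only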; settings: S. cerevisiae sgs1 mgt1 strain, at 50.0 µM, hits give high values
Method in brief: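 Read-out: growth inhibition vs vehicle controls. Cells: mutant yeast strain deficient in DNA damage repair.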

[4] = NCI Yeast Anticancer Drug Screen. Data for the cln2 rad14 strain (AID 165);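 note: 0% = growth equal to vehicle treated cultures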; settings: S. cerevisiae cln2 rad14 strain, at 50.0 µM, hits give high values
Method in brief: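 Each compound was tested on cln2 rad14 yeast. Inhibition of growth was calculated against vehicle-exposed controls.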

[5] = NCI Yeast Anticancer Drug Screen. Data for the bub3 strain (AID 167); settings: S. cerevisiae bub3 mutant strain, at 50.0 µM, hits give high values
Method in brief: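 Mutant yeast screening strain plus compound; vehicle-treated cultures serve as the 0% inhibition reference.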

[6] = NCI Yeast Anticancer Drug Screen. Data for the mlh1 rad18 strain (AID 175); settings: S. cerevisiae mlh1 rad18 strain growth inhibition; at 50.0 µM; hits give high values
Method in brief: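 Vehicle-treated cultures served as the reference for growth inhibition in a yeast strain carrying DNA damage repair alterations exposed to each compound.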

Measured: growth inhibition

O=S(=O)(OCCCC1CC2C=CC1C2)c1ccc(Br)cc1 (stereo unspecified)
inactive: [1] -1.7% | [2] -12.2% | [3] -17.6% | [4] -7.05% | [5] 1.85% | [6] 2.45%

COC(=O)C(=O)Cc1cccc(OC(C)=O)c1C(=O)OC
inactive: [1] 8.55% | [2] 6.4% | [3] 6.6% | [4] -94% | [5] 9.35% | [6] 2.6%

N#CCCN(CCC#N)c1ccc(/C=C2\N=C(CN3C(=O)c4ccccc4C3=O)OC2=O)cc1
inactive: [1] -20.1% | [2] 4.25% | [3] 7.05% | [4] 11.3% | [5] 0.05% | [6] 7.55%

Cc1nccn1C(C)c1ccccc1 (stereo unspecified)
inactive: [1] -9.8% | [2] -19.9% | [3] -16.2% | [4] -95.3% | [5] 0.35% | [6] -25.4%

NC(=O)NCSCNC(N)=O
inactive: [1] -0.7% | [2] -0.2% | [3] -7.35% | [4] 8.15% | [5] -2.75% | [6] 4.5%

Oc1ccc2c(c1)OCC(O)(c1ccccc1O)C2 (stereo unspecified)
inactive: [1] 23.8% | [2] -1.95% | [3] 6.3% | [4] 7.95% | [5] 23.2% | [6] 15.3%

CC1=NN(c2ccccc2)C(=O)/C1=C(\[O-])c1ccccc1.CC1=NN(c2ccccc2)C(=O)/C1=C(\[O-])c1ccccc1.CC1=NN(c2ccccc2)C(=O)/C1=C(\[O-])c1ccccc1.[Fe+3]
inactive: [1] 1.8% | [2] -5.75% | [3] -15.1% | [4] -16.7% | [5] -2.9% | [6] 4.45%

O=[N+]([O-])c1ccccc1C=Nc1ccccc1O
active: [5] 75%
inactive: [1] 56.4% | [2] 44.5% | [3] 52.8% | [4] 24.9% | [6] 66%

O=NN(CCCl)C(=O)NCCc1cccc[n+]1[O-]
inactive: [1] 2.6% | [2] 14.3% | [3] -14.1% | [4] -5.75% | [5] -2.45% | [6] -57.6%

CC1=C(C(=O)O)C(C)CC(=O)N1 (stereo unspecified)
inactive: [1] 5.15% | [2] -3.4% | [3] -8.25% | [4] -12.4% | [5] 1.2% | [6] 7.9%

CC(C)(C)c1ccc(O)c(CNCCO)c1
inactive: [1] 21.1% | [2] -6.65% | [3] -3.25% | [4] -28.1% | [5] 3.9% | [6] 8.05%

O=C1/C(=C/c2cccc3ccccc23)Cc2ccccc21
inactive: [1] -6.55% | [2] -25.6% | [3] -11.6% | [4] -5.65% | [5] 18.1% | [6] 7.7%

CC(O)C1OC(=O)C(O)C1O (stereo unspecified)
inactive: [1] -0.75% | [2] 4.95% | [3] -14.8% | [4] -5.9% | [5] 5.95% | [6] -6.05%

Fc1ccccc1-c1nc2ccccc2s1
inactive: [1] 45% | [2] 3.75% | [3] 19.3% | [4] -3.45% | [5] 6.05% | [6] 28.3%

COc1cc(Cl)ccc1NC(=O)Oc1ccc(-c2ccccc2)cc1Cl
inactive: [1] 65.8%
active: [2] 99.5% | [3] 99.5% | [4] 99% | [5] 99.2% | [6] 99.4%

O=C(O)Cn1ccc(=O)c2c([N+](=O)[O-])cccc21
inactive: [1] 27.2% | [2] 16.1% | [3] 0.35% | [4] 5.3% | [5] 8.55% | [6] -51.6%

CC1=CCC(=O)O1
inactive: [1] 2.15% | [2] 8.2% | [3] -1.7% | [4] 12.2% | [5] -7.75% | [6] 15.3%

O=C(NN1C(=O)C(Cl)C1c1cccc(Cl)c1)c1ccccc1O (stereo unspecified)
inactive: [1] -58.4% | [2] -29.2% | [3] -8.35% | [4] -26.6% | [5] -40.2% | [6] -17.1%

NC(=O)N(CCO)/N=C/c1ccc([N+](=O)[O-])o1
inactive: [1] 42.3% | [2] 15.7% | [3] 54.8% | [4] 17.9% | [5] 33.6% | [6] 59.9%

c1ccc(SCCc2ccncc2)cc1
inactive: [1] 25.1% | [2] 23.8% | [3] 29.7% | [4] -9.65% | [5] 3.85% | [6] 19.6%

C[C@]1(CO)CCC[C@@]2(C)C1CC[C@H]1CC3C[C@]12CC[C@]3(C)O (stereo partly specified)
inactive: [1] 47.2% | [2] 8% | [3] 41.2% | [4] 28.4% | [5] 32.6% | [6] 54.3%

Cc1cc(C)c(N)cc1C
inactive: [1] 3.9% | [2] 13% | [3] -20.4% | [4] -43.5% | [5] -2.2% | [6] -2.5%

O=C(COc1c(Cl)c(Cl)c(Cl)c(Cl)c1Cl)Nc1cccc(Cl)c1
inactive: [1] 18.9% | [2] 2% | [3] 5.25% | [4] 15.2% | [5] 21.3% | [6] 22.8%

CCCCCCCCC(O)C(O)CCCCCCCC(=O)OC (stereo unspecified)
inactive: [1] -15.3% | [2] 5% | [3] -4.55% | [4] -105% | [5] 30.5% | [6] -22.9%

CCOC(=O)c1c[nH]n(Cc2ccccc2)c1=O
inactive: [1] 12% | [2] 13.4% | [3] 2.95% | [4] -23.2% | [5] 13.6% | [6] -1.2%

CNNCCCC(=O)NC(C)C
inactive: [1] -5.7% | [2] 6.65% | [3] 9.25% | [4] 2.75% | [5] 7.8% | [6] 7.85%

NC(=S)C(=S)NCCO
inactive: [1] 19.2% | [2] 1.7% | [3] -5.7% | [4] -68.2% | [5] -2.7% | [6] -12.1%

O=P(CCc1ccccc1)(OCCCl)OCCCl
inactive: [1] 10.2% | [2] 2.15% | [3] 3.85% | [4] 14.3% | [5] 6.5% | [6] -5%

CC(C)c1ccccc1OC(=O)NC1CCCCC1
inactive: [1] 1.9% | [2] 20.7% | [3] 7.25% | [4] 0.15% | [5] 14.7% | [6] 3.95%

CCN(CC)C1=CC(=O)OC1OC (stereo unspecified)
inactive: [1] -9.65% | [2] 12.5% | [3] 2% | [4] 8.1% | [5] 3.05% | [6] -4.2%

COc1ccc(NC(=O)COc2cc(Cl)c(Cl)cc2Cl)cc1
inactive: [1] -3.7% | [2] 6.8% | [3] 2.05% | [4] 11.9% | [5] 3.9% | [6] -17.9%

COC(=O)CC(c1ccc(OC)cc1)C(CC(=O)OC)c1ccc(OC)cc1 (stereo unspecified)
inactive: [1] -19.2% | [2] -29.8% | [3] 13.9% | [4] 15.8% | [5] 25.9% | [6] -20.1%

CN(C)c1nc2[nH]ncc2c(=O)[nH]1
inactive: [1] 11.6% | [2] 1.25% | [3] 5.7% | [4] -10.1% | [5] 0.5% | [6] 0.8%

N#Cc1c2c(c(=O)n3c1[nH]c1ccccc13)CCC2
inactive: [1] -23.9% | [2] 11.4% | [3] -15.6% | [4] -3.25% | [5] -1.6% | [6] -8.2%

CC12CC(=O)C3C(CCC4=CC(=O)CCC43C)C1CC=C2CC(=O)O (stereo unspecified)
inactive: [1] -4.8% | [2] 1.15% | [3] -23.4% | [4] -3.85% | [5] -5.15% | [6] -11.2%

CC(C)C1OC2(C)OC(=N)C1(C#N)C(C#N)(C#N)C2C (stereo unspecified)
inactive: [1] -0.75% | [2] 2.2% | [3] -18.5% | [4] -10.7% | [5] -17.5% | [6] -13.8%

CC1(C)C(=NNC(=O)C[N+](C)(C)C)C(C)(C)C1=NNC(=O)C[N+](C)(C)C
inactive: [1] -0.4% | [2] -11.9% | [3] -32.9% | [4] -46.4% | [5] -0.15% | [6] -13.5%

CC(C)(Br)C(=O)N1CCN(C(c2ccccc2)c2ccccc2)CC1
inactive: [1] 3.15% | [2] 8.2% | [3] 2.3% | [4] -0.15% | [5] -0.3% | [6] 14.7%

CC1CCCC1N (stereo unspecified)
inactive: [1] -13.7% | [2] -12.5% | [3] -24.5% | [4] -27.1% | [5] -5.85% | [6] -7.5%

CS(=O)(=O)CC(=O)c1ccc(Br)cc1
inactive: [1] -3.1% | [2] -4.05% | [3] 14.1% | [4] -12.8% | [5] -5.45% | [6] 10.3%

O=C(C[n+]1ccc2ccccc2c1)c1ccc(Br)cc1
inactive: [1] -17.1% | [2] 12.3% | [3] 1.8% | [4] -0.65% | [5] -11.9% | [6] 28.9%
